The values that follow come from PubChem BioAssay (Tox21).

Test [1] has as its target Estrogen receptor beta (Homo sapiens) (UniProt Q92731). In words: qHTS assay to identify small molecule agonists of the estrogen receptor beta (ER-beta) signaling pathway (AID 1259377; active means well fitted activation curve with a large enough effect in the signal ratio in the repeat runs, not every such curve was filed as active; the % refers to the signal ratio). In short, it runs like this: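 A UAS-controlled beta-lactamase reporter in ER-beta-UAS-bla HEK293T cells reports receptor activation. Compounds act for 16 hr at 37C in 2% charcoal-stripped serum, and a FRET substrate is read by fluorescence after 2 hours.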
In general terms: qHTS replaces the single test concentration by a dilution series.

The target is the same in test [2]. The experiment in a line: qHTS assay to identify small molecule antagonists of the estrogen receptor beta (ER-beta) signaling pathway (AID 1259378; active means well fitted inhibition curve with a large enough effect in the signal ratio in the repeat runs, not every such curve was filed as active; the % refers to the signal ratio; further: potency means the concentration at half of the fitted maximal effect). The procedure, abridged:
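Antagonist mode: compounds added to beta-lactamase reporter HEK293T ER-beta-UAS cells stimulated with E2 (1nM final), 16 hr at 37C. LiveBLAzer B/G FRET substrate, 2 hours room temperature, fluorescence read-out.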

Test [3] can be described thus: qHTS assay to identify small molecule agonists of the androgen receptor (AR) signaling pathway in the presence of an antagonist - cell viability counter screen (AID 1259379). Further: nearly all actives have a fitted effect of over 25% in size. Further: potency means the concentration at half of the fitted maximal effect. The procedure, abridged: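 In MDA-kb2 cells (human breast carcinoma, MMTV-luciferase), compounds at 15 concentrations plus 3.0uM nilutamide; 16 hr, 37C, 0% CO2; CellTiter-Fluor fluorescence read for viability.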

The nature of test [4]: qHTS assay to identify small molecule agonists of the estrogen receptor beta (ER-beta) signaling pathway - cell viability counter screen (AID 1259380). Further: nearly all actives have a fitted effect of over 30% in size. Further: potency means the concentration at half of the fitted maximal effect. The procedure, abridged:
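Viability of ER-beta-UAS-bla HEK293T cells was determined by CellTiter-Glo luminescence following 16 hr treatment with test compounds at 37C.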

A short description of test [5]: qHTS assay to identify small molecule antagonists of the estrogen receptor beta (ER-beta) signaling pathway - cell viability counter screen (AID 1259382). Further: nearly all actives have a fitted effect of over 55% in size. Further: potency means the concentration at half of the fitted maximal effect. In short, it runs like this: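 Tox21 10K library tested in qHTS format on ER-beta-bla HEK293T cells stimulated with 1nM E2; 16 hr treatment at 37C. Same-well CellTiter-Glo luminescence served as the cell viability measure.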

The nature of test [6]: qHTS assay to identify small molecule agonists or antagonists of the thyroid stimulating hormone receptor (TSHR) signaling pathway - wild type cell line counter screen (AID 1259384; calls by dose curve; further: potency means the concentration at half of the fitted maximal effect). The procedure, abridged:
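Counter screen in untransfected Hek293: compounds (15-point titration, triplicate) plus phosphodiesterase inhibitor Ro20-1724 added after 18 h plating; 30 min RT. Intracellular cAMP via competitive d2/cryptate immunoassay, 1 h incubation.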

Test [7] has as its target Thyrotropin receptor (Homo sapiens) (UniProt P16473). The experiment in a line: qHTS assay to identify small molecule antagonists of the thyroid stimulating hormone receptor (TSHR) signaling pathway (AID 1259385; calls by dose curve; further: nearly all actives have a fitted effect of over 20% in size; further: potency means the concentration at half of the fitted maximal effect). In short, it runs like this: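 Antagonist mode: compound-treated TSHR-expressing HEK293 cells were stimulated with 1.5 ng/mL TSH (final) in presence of Ro20-1724 for 30 min at RT. HTRF cAMP detection after 1 h; each compound tested at 15 concentrations, triplicate.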

Test [8] is described as follows: qHTS assay to identify small molecule agonists of the estrogen receptor alpha (ER-alpha) signaling pathway in the presence of an antagonist - cell viability counter screen (AID 1259386).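 Further: cells exposed to compounds for 22 h at 37 °C before the viability read; nearly all actives have a fitted effect of over 30% in size.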 Further: potency means the concentration at half of the fitted maximal effect. In short, it runs like this: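 Fluorescent CellTiter-Fluor viability signal from VM7Luc4E2 cells, with the reagent added during the final hour of a 22hr compound exposure at 37C in the presence of 10.0nM ICI-182,780.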

For test [9], the target named is Progesterone receptor (Homo sapiens) (UniProt P06401). The experiment in a line: qHTS assay to identify small molecule agonists of the progesterone receptor (PR) signaling pathway (AID 1346784; calls by dose curve; further: nearly all actives have a fitted effect of over 30% in size; further: potency means the concentration at half of the fitted maximal effect). The procedure, abridged:
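Agonist mode, quantitative HTS format in a HEK 293T line expressing a UAS-controlled beta-lactamase reporter; 16 hr compound exposure at 37C in 2% charcoal-stripped FBS, then LiveBLAzer B/G FRET fluorescence.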

For test [10] the target is unchanged. The experiment in a line: qHTS assay to identify small molecule antagonists of the progesterone receptor (PR) signaling pathway (AID 1346795; active means well fitted inhibition curve with a large enough effect in the signal ratio in the repeat runs, not every such curve was filed as active; the % refers to the signal ratio; further: potency means the concentration at half of the fitted maximal effect). In short, it runs like this: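 HEK293T PR-UAS-bla reporter cells in charcoal-stripped serum (2%) received compound after a 6 hr settling period, followed by R5020 agonist at 1 nM final; 16 hr incubation preceded the FRET substrate step and fluorescence measurement.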

Test [11] is described as follows: qHTS assay to identify small molecule antagonists of the progesterone receptor (PR) signaling pathway - cell viability counter screen (AID 1346798). Further: nearly all actives have a fitted effect of over 50% in size. Further: potency means the concentration at half of the fitted maximal effect. In short, it runs like this: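 Same-well multiplex: after 16 hr at 37C with compound and R5020 stimulation, HEK293T cells carrying a UAS-bla reporter received LiveBLAzer substrate (2 hr RT), then CellTiter-Glo (30 min RT) for luminescent viability.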

The nature of test [12]: qHTS assay to identify small molecule agonists of the progesterone receptor (PR) signaling pathway - cell viability counter screen (AID 1346799; calls by dose curve; further: nearly all actives have a fitted effect of over 45% in size; further: potency means the concentration at half of the fitted maximal effect). The procedure, abridged:
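Counter screen for cytotoxicity: compound-treated PR-UAS-bla HEK293T cells (16 hr, 37C, 5% CO2) were assayed with CellTiter-Glo, luminescence measured after 30 min at room temperature.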

Test [13] is described as follows: qHTS assay to identify small molecule antagonists of the TGF-beta/Smad signaling pathway - cell viability counter screen (AID 1346824). Further: nearly all actives have a fitted effect of over 50% in size. Further: potency means the concentration at half of the fitted maximal effect. In short, it runs like this:
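Cytotoxicity counter-screen run in the same wells as the beta-lactamase Smad reporter read: CellTiter-Glo luminescence after 30 min at room temperature. HEK 293T SBE-bla cells had 5 hr compound exposure at 37 C with TGF-beta1 (0.25 ng/mL stock).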

Test [14] can be described thus: qHTS assay to identify small molecule agonists of the TGF-beta/Smad signaling pathway - cell viability counter screen (AID 1346829). Further: nearly all actives have a fitted effect of over 45% in size. Further: potency means the concentration at half of the fitted maximal effect. In short, it runs like this:
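Same-well cytotoxicity: CellTiter-Glo added after the 2 hr room-temperature beta-lactamase substrate step, luminescence measured 30 min later; cells had 5 hr of compound at 37 C.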

The nature of test [15]: qHTS assay to identify small molecule agonists of the TGF-beta/Smad signaling pathway (AID 1346859; active means well fitted activation curve with a large enough effect in the signal ratio in the repeat runs, not every such curve was filed as active; the % refers to the signal ratio; further: series mostly up to about 77 µM). The procedure, abridged:
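Smad-responsive beta-lactamase reporter cells (HEK 293T) received compounds from DMSO stocks after overnight attachment, were incubated 5 hr, then treated 2 hr with FRET substrate before dual-emission fluorescence measurement (405 nm excitation).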

Test [16] has as its target Thyrotropin-releasing hormone receptor (Homo sapiens) (UniProt P34981). In words: qHTS assay to identify small molecule antagonists of the thyrotropin-releasing hormone receptor (TRHR) signaling pathway (AID 1346877; active means well fitted inhibition curve with a large enough effect in the repeat runs, not every such curve was filed as active; further: series mostly up to about 51 µM). The procedure, abridged:
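In this cell-based calcium flux format, HEK293 cells expressing TRHR received test compound for 5 min before the agonist TRH (1 nM final). Dye loading lasted 2 h at 37 °C.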

For test [17] the target is unchanged. In words: qHTS assay to identify small molecule agonists of the thyrotropin-releasing hormone receptor (TRHR) signaling pathway (AID 1346891; calls by dose curve; further: series mostly up to about 58 µM). The procedure, abridged:
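Agonist-mode calcium mobilisation screen: TRHR-transfected HEK293 cells cultured overnight (18 h), dye-loaded for 2 h at 37 °C, exposed to compounds, and monitored by fluorescence for 3 min.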

Test [18] is described as follows: Human pregnane X receptor (PXR) small molecule agonists, qHTS cell viability counter screen (AID 1346977). Further: nearly all actives have a fitted effect of over 50% in size. Further: potency means the concentration at half of the fitted maximal effect. The procedure, abridged: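 Measures live-cell protease fluorescence (CellTiter-Fluor) in PXR-Luc HepG2 cells treated 24hr with compounds at 37C. Cells had 5hr to attach before pin transfer of DMSO solutions.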
The target of test [19] is Estrogen receptor (Homo sapiens) (UniProt P03372). In words: qHTS assay to identify small molecule agonists of the estrogen receptor alpha (ER-alpha) signaling pathway in the presence of an antagonist (AID 1259383; calls by dose curve; further: nearly all actives have a fitted effect of over 15% in size; further: potency means the concentration at half of the fitted maximal effect; on activation: top concentration of the series differs between compounds). In short, it runs like this: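 In VM7Luc4E2 cells, 4,000 per well, compounds at 15 concentrations were co-incubated 22hr at 37C with 10.0nM final ICI-182,780. Luminescence from the stably transfected 4×ERE-luciferase reporter was recorded 30min after ONE-Glo addition.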

For test [20], the target named is Androgen receptor (Homo sapiens) (UniProt P10275). In words: qHTS assay to identify small molecule agonists of the androgen receptor (AR) signaling pathway in the presence of an antagonist (AID 1259381; calls by dose curve; further: nearly all actives have a fitted effect of over 15% in size). In short, it runs like this:
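Here, 15-concentration compound series were pin-transferred onto MDA-kb2 MMTV-luciferase cells already dosed with nilutamide (3.0uM final). After 16hr at 37C, ONE-Glo was added and luminescence read 30min later at room temperature.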

Structures are written as SMILES. Where “and” joins values, the source holds several entries; their conditions need not be identical. Equal values may be shown once. Results filed as inconclusive are left out. Calls of active or inactive are those of the source. Unless noted, the call rests on the fitted dose curve; in most records, active means well fitted curve in the direction sought with a large enough effect in the repeat runs; inconclusive means weak or mixed curves; inactive means no such curve, though single readings can be large; an effect the other way counts as inactive or inconclusive.

Sequence of Thyrotropin-releasing hormone receptor (Homo sapiens) (P34981 whole entry, looked up): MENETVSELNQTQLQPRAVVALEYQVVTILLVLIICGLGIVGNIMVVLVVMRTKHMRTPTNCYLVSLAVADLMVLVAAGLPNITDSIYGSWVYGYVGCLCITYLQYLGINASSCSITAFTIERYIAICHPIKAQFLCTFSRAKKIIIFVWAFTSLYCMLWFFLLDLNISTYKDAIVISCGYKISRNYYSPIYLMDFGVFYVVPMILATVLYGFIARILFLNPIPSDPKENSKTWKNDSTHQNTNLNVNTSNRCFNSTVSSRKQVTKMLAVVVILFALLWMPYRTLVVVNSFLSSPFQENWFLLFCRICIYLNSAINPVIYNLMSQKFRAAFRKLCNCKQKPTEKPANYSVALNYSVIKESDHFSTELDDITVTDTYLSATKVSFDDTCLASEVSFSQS
Sequence of Estrogen receptor (Homo sapiens) (P03372 whole entry, looked up): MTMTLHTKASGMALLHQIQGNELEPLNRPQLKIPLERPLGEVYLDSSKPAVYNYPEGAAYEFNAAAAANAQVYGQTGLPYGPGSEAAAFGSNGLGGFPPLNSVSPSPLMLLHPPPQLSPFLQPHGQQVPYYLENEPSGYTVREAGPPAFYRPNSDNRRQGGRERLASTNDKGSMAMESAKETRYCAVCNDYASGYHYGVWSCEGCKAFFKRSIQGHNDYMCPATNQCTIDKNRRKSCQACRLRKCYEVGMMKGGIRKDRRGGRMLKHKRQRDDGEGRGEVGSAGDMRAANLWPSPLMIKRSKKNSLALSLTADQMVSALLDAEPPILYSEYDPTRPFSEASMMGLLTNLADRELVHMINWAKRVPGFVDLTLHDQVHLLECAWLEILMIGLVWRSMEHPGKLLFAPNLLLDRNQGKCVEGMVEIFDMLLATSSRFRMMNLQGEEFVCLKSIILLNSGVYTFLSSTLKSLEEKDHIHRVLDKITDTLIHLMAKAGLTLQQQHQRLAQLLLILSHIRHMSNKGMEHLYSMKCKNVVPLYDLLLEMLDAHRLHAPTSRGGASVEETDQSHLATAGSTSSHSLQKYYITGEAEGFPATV
Sequence of Estrogen receptor beta (Homo sapiens) (Q92731 whole entry, looked up): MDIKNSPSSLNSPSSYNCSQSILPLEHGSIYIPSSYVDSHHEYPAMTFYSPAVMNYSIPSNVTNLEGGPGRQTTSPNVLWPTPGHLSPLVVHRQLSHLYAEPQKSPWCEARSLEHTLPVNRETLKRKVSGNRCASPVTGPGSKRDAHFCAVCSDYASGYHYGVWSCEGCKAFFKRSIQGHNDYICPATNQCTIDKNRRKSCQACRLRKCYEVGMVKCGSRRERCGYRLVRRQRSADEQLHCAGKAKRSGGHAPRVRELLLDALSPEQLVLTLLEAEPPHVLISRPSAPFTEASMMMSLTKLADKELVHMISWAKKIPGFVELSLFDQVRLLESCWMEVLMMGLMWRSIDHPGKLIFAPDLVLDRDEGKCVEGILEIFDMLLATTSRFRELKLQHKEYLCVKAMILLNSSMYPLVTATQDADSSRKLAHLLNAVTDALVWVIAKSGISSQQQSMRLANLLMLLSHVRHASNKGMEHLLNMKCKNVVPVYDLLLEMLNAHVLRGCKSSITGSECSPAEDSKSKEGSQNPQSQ
Sequence of Progesterone receptor (Homo sapiens) (P06401 whole entry, looked up): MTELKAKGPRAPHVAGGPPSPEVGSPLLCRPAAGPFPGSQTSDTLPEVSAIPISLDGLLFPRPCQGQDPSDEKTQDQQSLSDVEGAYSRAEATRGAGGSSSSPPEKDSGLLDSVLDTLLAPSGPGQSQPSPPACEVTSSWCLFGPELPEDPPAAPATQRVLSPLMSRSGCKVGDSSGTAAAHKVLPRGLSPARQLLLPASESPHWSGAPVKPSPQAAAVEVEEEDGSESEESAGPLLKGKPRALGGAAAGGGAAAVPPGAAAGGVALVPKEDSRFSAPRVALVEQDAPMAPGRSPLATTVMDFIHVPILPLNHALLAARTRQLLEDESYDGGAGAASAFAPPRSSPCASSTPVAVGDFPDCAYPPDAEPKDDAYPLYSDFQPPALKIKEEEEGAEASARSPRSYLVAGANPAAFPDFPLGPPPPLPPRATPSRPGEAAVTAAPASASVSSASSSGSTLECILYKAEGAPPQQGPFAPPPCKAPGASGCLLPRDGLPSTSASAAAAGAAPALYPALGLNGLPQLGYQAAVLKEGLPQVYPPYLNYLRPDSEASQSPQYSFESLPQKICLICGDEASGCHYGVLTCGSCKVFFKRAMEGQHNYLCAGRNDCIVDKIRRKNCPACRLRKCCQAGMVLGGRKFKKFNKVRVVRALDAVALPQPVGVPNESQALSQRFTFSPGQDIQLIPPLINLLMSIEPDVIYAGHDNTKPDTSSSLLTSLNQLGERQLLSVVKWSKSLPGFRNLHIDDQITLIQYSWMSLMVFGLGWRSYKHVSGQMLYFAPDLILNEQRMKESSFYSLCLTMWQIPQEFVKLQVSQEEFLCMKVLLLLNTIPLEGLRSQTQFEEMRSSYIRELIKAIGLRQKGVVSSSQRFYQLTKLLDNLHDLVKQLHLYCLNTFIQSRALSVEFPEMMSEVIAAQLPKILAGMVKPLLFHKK
Sequence of Thyrotropin receptor (Homo sapiens) (P16473 whole entry, looked up): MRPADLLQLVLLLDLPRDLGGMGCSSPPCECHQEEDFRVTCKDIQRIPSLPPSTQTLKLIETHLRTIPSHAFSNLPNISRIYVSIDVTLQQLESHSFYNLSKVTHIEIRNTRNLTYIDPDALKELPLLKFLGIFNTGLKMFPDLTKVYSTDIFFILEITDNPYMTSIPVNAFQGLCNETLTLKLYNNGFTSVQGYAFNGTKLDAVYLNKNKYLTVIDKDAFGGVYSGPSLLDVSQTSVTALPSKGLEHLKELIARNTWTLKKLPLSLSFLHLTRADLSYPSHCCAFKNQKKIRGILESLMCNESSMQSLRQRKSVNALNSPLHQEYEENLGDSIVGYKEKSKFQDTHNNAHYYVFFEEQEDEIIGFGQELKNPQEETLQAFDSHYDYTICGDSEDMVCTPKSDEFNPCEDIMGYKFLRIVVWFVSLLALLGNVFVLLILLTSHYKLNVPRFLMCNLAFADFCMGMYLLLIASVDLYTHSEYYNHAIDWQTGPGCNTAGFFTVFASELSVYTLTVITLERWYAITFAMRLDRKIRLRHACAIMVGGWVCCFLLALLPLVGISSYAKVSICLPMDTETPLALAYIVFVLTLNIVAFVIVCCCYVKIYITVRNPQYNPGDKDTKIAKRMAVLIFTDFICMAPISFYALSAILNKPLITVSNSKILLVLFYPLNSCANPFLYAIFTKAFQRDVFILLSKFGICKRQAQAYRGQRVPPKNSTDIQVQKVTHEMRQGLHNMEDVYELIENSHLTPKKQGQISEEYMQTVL
Sequence of Androgen receptor (Homo sapiens) (P10275 whole entry, looked up): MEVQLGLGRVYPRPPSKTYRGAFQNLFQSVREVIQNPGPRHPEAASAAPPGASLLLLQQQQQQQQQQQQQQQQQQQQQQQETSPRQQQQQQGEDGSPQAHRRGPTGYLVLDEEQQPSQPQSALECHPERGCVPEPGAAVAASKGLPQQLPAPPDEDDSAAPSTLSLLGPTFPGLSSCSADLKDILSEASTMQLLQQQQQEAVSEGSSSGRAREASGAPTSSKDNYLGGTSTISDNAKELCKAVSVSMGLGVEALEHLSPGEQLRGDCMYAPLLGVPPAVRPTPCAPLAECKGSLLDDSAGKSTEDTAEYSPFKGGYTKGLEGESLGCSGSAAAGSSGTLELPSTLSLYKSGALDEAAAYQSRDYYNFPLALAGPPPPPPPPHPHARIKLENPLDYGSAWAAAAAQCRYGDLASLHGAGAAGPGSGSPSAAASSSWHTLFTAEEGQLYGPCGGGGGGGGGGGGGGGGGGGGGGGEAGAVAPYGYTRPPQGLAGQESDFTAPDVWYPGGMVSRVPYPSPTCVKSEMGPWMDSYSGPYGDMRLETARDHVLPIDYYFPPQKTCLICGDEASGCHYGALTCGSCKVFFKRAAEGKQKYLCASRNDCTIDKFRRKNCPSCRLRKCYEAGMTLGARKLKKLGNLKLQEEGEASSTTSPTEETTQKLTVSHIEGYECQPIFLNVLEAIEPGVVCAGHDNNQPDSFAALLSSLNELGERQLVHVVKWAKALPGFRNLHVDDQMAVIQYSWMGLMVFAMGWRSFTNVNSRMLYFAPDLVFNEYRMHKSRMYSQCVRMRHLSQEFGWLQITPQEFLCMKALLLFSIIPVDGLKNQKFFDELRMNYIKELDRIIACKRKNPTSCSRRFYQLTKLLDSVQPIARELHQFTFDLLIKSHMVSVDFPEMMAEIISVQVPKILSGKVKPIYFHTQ

With `CC(C)NCC(O)c1ccc(O)c(O)c1` (stereo not given), the Potency result in test [1], in test [2], in [3], in test [4], in test [5] and in [7] was “inactive” each time. The Potency result in test [9], in test [10], in [11], in test [12], in [13] and in test [14] was “inactive” throughout. In addition, the Potency entry in test [16], in test [17] and in test [18] was “inactive” throughout. In addition, the Potency in [6] is 4.98 nM (active) and 5.87 nM (active) and 5.7 nM (active); in test [8], 54.5 µM (active). For the same molecule, the molecule was called inactive in test [15].
For the molecule `COc1ccc(C(Cl)=C(c2ccc(OC)cc2)c2ccc(OC)cc2)cc1`, the Potency entry in test [1], in test [3], in test [4], in test [5], in test [8] and in test [9] was “inactive” throughout. Moreover, the Potency result in test [11], in test [13], in [14], in test [16], in test [17] and in [18] was “inactive” each time. Also, the Potency was 433 nM (active) and 668 nM (active) in [2]; 15.3 µM (active) and 8.41 µM (active) in test [19]; 6.82 µM (active) and 5.45 µM (active) and 4.22 µM (active) in test [10]. Further, in [15], the outcome was inactive.
As to `CC1(C)O[C@@H]2C[C@H]3[C@@H]4CCC5=CC(=O)C=C[C@]5(C)[C@@]4(F)[C@@H](O)C[C@]3(C)[C@]2(C(=O)CO)O1`, the Potency result in test [1], in test [2], in [3], in test [4], in [5] and in test [8] was “inactive” in each case. The Potency entry in test [11], in test [12], in [13], in test [14] and in test [18] was “inactive” each time. Also, the Potency in test [9] is 3.5 nM (active) and 3.9 nM (active) and 3.8 nM (active). Also, in [15], the call was inactive.
For `C=C(C)C(=O)OCC(C)O` (stereo not given), the Potency entry in test [1], in test [2], in test [3], in test [4], in test [5] and in test [19] was “inactive” each time. The Potency result in test [6], in test [7], in test [8], in [9], in [10] and in test [11] was “inactive” throughout. Moreover, the Potency result in test [12], in test [13], in [14] and in test [18] was “inactive” throughout. Besides, in test [15], the molecule was called inactive.
Take `C1CCC(C(CC2CCCCN2)C2CCCCC2)CC1` (stereo not given): the Potency result in test [1], in test [20], in test [19], in test [6], in [8] and in test [9] was “inactive” in each case. The Potency is 18.8 µM (active) in test [2]; 29.8 µM (active) in test [3]; 23.7 µM (active) in [4]; 18.8 µM (active) in test [5]; 33.5 µM (active) in test [7]; 29.8 µM (active) in test [10]. The Potency in [11] was 26.6 µM (active); in test [12], 23.7 µM (active); in test [13], 26.8 µM (active); in [14], 26.8 µM (active); in test [18] it was 26.6 µM (active).
On to `OC[C@H]1O[C@H](O[C@]2(CCl)O[C@H](CCl)[C@@H](O)[C@@H]2O)[C@H](O)[C@@H](O)[C@H]1Cl`, for which the Potency result in test [1], in [2], in test [3], in test [4], in test [5] and in [6] was “inactive” throughout. Also, the Potency entry in test [7], in test [8], in test [9], in test [10], in test [11] and in [12] was “inactive” in each case. Further, the Potency result in [13], in test [14], in test [16], in test [17] and in [18] was “inactive” throughout. In addition, the call in [15] was inactive.
On to `Cc1cn([C@H]2C=C[C@@H](CO)O2)c(=O)[nH]c1=O`, for which the Potency result in test [1], in test [2], in [3], in [4], in test [5] and in test [6] was “inactive” in each case. Moreover, the Potency result in [7], in test [8], in test [9], in [10], in [11] and in test [12] was “inactive” each time. Also, the Potency entry in test [13], in test [14] and in test [18] was “inactive” each time. Also, the outcome in [15] was inactive.
